Assay results: the supplement of paper PMC11732987, “Enantioselective OTUD7B fragment discovery through chemoproteomics screening and high-throughput optimisation” (Communications Chemistry, 2025)
Unmarked numbers belong to inactive results.

Legend:
Assay in all cases: log2 ratio of Biotin-Ahx-Ub-VS probe labelling (fragment/DMSO); higher = less target engagement (more negative = stronger competition), active = hit call of the paper (q ≤ 0.05, log2 ratio ≤ -1)
Details in all cases: compound concentration: 200 uM; treatment time: 3 h
USP19 = target: T1, USP19 (UniProt O94966)
T1 sequence (whole entry): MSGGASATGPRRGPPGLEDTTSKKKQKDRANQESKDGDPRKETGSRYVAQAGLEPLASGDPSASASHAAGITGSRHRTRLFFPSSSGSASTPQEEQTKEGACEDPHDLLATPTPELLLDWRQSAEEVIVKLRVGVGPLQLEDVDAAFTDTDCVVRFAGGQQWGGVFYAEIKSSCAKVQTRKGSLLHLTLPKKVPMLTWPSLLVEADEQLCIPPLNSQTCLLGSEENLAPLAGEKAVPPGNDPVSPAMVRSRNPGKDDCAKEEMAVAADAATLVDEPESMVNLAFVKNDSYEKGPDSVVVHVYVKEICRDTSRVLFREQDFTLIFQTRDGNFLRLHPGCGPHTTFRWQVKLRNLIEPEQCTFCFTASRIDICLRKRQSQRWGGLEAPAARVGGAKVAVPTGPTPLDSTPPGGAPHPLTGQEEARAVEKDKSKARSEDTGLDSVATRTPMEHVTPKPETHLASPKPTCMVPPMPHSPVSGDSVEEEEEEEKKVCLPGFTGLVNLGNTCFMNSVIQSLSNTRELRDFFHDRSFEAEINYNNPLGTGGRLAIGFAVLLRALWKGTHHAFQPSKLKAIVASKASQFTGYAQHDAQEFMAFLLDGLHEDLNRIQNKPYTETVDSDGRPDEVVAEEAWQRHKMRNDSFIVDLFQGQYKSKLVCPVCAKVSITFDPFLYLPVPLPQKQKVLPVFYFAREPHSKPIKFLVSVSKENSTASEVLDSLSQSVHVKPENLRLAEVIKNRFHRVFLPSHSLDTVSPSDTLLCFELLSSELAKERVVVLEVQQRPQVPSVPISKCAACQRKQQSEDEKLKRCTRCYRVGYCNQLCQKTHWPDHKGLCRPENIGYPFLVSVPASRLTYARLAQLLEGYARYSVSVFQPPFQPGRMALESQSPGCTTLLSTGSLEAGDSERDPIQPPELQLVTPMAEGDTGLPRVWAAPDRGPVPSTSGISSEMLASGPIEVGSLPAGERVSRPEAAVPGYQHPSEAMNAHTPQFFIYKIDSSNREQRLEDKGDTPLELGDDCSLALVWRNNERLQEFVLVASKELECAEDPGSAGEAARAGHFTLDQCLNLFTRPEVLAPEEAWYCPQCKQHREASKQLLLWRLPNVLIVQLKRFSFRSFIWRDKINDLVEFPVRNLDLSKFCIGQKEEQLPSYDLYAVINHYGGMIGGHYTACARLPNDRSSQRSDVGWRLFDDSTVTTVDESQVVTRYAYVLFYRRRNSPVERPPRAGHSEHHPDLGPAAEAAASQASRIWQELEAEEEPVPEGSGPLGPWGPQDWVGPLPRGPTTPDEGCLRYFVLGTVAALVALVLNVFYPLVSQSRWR
In short: (§1)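 Each value is an average log2 ratio of fragment to vehicle, tested by unpaired t-test. The underlying Spectronaut label-free quantities were global-median-normalised, and only proteins with ≥2 unique peptides were included. Triplicate HEK293T lysate samples (495 µg) were exposed to fragment at 200 µM or vehicle for 3 h, then to Biotin-Ahx-Ub-VS at 0.5 µM final for 1 h, before NeutrAvidin enrichment of labelled DUBs, LysC and trypsin digestion, and diaPASEF LC-MS/MS.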

USP22 = target: T2, USP22 (UniProt Q9UPT9)
T2 sequence (whole entry): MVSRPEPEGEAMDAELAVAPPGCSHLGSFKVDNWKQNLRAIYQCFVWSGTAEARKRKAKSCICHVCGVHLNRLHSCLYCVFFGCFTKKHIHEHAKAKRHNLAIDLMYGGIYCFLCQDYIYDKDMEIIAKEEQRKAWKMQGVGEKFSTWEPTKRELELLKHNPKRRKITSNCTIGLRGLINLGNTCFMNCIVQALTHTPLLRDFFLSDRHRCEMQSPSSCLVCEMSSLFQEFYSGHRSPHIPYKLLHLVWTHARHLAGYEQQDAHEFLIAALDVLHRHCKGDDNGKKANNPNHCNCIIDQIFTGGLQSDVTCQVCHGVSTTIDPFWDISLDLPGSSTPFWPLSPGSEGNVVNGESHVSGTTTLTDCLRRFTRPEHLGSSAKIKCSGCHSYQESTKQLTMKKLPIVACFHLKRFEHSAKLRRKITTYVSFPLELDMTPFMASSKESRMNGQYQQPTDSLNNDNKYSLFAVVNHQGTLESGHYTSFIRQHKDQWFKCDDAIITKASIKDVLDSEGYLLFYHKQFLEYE
In short: as §1

USP24 = USP24 (UniProt Q9UPU5)
In short: as §1

USP25 = target: T3, USP25 (UniProt Q9UHP3)
T3 sequence (whole entry): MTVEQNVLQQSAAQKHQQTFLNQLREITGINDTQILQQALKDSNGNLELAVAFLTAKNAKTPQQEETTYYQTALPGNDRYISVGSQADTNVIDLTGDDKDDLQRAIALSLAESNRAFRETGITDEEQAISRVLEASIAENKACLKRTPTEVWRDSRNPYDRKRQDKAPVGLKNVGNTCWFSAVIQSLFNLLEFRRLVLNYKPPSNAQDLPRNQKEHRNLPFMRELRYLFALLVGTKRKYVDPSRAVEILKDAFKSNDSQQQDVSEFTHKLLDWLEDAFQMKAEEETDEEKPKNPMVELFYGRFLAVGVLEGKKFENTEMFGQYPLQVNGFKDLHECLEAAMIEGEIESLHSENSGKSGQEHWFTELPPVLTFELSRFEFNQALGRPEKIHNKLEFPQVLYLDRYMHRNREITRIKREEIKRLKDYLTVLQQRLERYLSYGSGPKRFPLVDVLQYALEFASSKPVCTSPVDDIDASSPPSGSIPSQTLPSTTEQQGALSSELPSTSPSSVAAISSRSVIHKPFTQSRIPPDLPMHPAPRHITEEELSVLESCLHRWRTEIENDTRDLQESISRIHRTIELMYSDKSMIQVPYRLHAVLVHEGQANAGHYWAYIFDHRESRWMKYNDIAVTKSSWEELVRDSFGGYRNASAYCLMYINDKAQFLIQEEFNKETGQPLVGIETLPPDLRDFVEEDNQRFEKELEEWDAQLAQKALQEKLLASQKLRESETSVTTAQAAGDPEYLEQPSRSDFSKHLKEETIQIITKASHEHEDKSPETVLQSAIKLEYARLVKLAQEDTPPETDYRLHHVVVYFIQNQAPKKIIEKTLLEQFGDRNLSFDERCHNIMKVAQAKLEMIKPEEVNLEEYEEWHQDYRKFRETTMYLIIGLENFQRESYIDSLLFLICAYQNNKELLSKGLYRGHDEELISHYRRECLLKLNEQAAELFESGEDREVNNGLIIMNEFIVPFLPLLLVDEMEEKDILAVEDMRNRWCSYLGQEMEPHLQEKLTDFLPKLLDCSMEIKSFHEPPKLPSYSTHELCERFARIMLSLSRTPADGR
In short: as §1

USP28 = target: T4, USP28 (UniProt Q96RU2)
T4 sequence (whole entry): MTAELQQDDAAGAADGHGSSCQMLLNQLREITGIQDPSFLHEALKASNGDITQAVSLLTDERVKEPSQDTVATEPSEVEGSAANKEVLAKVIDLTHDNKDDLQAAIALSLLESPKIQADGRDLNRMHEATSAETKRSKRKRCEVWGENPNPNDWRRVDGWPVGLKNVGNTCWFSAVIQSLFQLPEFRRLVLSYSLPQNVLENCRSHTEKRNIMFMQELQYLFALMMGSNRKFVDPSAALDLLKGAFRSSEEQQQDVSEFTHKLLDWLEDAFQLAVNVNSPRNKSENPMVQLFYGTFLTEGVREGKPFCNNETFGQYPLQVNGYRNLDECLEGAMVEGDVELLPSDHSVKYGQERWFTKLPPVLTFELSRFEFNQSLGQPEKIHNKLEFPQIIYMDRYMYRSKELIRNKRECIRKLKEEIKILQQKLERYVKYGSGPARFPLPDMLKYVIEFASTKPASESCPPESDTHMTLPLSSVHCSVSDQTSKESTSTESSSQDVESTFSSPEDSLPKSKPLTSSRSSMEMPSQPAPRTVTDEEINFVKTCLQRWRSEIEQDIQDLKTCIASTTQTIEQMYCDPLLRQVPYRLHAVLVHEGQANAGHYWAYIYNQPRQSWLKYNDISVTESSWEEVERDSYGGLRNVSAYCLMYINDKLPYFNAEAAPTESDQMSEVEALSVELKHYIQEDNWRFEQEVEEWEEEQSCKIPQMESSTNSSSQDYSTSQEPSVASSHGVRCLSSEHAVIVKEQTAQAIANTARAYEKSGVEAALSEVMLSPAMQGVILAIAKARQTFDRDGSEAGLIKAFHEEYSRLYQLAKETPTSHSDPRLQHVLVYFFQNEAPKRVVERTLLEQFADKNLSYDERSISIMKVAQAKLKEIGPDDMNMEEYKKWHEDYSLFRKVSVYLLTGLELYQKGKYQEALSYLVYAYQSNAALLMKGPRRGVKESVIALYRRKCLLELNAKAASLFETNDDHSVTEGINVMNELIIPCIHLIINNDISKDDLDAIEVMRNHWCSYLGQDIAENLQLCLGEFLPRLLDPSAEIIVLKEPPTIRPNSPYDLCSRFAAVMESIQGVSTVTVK
In short: as §1

Sequence of USP24 (Q9UPU5 whole entry): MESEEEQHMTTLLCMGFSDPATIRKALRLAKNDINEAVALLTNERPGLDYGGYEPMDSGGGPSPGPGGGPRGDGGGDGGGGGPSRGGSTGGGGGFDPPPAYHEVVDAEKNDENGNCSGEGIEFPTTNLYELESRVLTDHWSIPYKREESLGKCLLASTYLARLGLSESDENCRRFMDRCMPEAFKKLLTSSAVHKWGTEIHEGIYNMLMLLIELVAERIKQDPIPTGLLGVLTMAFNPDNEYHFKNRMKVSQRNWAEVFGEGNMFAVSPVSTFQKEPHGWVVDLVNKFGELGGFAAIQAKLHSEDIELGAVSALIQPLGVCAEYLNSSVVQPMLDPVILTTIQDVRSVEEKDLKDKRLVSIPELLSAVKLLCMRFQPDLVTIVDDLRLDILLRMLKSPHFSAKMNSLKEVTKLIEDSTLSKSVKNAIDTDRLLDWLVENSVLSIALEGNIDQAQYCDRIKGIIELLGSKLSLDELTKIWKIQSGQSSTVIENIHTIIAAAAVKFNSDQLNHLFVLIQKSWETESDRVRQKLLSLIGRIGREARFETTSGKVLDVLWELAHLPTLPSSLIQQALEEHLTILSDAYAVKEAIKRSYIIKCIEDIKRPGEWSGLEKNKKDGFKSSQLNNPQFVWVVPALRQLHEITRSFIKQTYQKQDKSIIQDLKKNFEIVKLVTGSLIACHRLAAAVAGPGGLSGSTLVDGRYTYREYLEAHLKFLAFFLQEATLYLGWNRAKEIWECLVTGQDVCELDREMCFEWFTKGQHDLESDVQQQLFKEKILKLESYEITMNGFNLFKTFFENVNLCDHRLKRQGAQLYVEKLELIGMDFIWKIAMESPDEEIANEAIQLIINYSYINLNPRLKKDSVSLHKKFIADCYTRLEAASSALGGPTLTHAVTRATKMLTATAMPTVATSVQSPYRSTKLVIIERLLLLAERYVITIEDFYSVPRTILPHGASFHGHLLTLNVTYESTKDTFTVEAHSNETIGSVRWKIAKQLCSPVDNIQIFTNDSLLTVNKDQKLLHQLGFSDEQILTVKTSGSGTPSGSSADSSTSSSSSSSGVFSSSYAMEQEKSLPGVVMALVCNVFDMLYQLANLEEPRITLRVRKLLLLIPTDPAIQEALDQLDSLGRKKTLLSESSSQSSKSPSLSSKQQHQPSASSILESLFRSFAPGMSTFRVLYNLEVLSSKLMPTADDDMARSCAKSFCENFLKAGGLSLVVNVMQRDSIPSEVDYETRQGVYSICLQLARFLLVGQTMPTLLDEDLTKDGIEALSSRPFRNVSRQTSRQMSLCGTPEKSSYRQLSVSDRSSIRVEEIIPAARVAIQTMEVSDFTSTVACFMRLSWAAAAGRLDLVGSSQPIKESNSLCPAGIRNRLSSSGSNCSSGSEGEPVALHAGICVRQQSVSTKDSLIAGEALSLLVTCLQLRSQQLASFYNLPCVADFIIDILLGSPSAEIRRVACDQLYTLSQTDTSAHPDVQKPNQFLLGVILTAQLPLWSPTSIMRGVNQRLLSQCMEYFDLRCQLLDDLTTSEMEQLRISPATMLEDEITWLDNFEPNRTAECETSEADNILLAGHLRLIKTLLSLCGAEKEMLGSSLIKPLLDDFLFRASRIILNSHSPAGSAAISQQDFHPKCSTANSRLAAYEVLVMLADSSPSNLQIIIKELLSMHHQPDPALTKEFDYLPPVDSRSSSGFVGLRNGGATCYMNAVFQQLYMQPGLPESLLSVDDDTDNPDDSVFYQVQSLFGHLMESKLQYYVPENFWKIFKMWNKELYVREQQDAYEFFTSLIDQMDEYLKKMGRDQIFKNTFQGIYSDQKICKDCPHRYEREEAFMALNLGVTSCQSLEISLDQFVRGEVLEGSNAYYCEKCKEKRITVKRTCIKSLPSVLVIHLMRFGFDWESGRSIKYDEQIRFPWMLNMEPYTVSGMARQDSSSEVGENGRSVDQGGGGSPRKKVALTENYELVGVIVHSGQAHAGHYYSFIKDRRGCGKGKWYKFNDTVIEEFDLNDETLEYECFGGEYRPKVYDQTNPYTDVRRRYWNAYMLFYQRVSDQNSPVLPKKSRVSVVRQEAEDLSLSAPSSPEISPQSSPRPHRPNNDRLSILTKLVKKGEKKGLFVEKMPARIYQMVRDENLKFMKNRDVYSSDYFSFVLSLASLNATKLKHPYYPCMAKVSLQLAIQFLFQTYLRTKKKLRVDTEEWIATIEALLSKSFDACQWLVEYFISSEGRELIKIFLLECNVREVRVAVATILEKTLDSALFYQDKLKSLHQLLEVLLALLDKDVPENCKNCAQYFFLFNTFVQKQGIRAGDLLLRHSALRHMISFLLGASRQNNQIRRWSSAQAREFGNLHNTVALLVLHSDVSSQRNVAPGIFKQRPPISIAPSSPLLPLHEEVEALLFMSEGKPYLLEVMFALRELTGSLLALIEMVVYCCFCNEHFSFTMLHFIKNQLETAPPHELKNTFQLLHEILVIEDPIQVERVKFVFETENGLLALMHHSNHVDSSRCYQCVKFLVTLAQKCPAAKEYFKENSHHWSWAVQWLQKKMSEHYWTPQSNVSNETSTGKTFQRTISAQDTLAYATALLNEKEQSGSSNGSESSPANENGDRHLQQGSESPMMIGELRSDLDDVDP

Q: For `O=C(CCl)N1CCc2[nH]c3ccccc3c2C1`, which “log2 ratio of Biotin-Ahx-Ub-VS probe labelling” value (“log2 ratio” below) (USP19) is on record?
A: -0.968

Q: What about the “log2 ratio” value (USP22) of the same compound?
A: -0.357

Q: What about the “log2 ratio” value (USP24) of the same compound?
A: -1.93 (active)

Q: And the “log2 ratio” value (USP25)?
A: -0.589

Q: What about the “log2 ratio” value (USP28) of the same compound?
A: -0.765
